Measured values from PMC4552634, “A New Set of Chemical Starting Points with Plasmodium falciparum Transmission-Blocking Potential for Antimalarial Drug Discovery” (PLoS ONE, 2015).
Screen size: about 13,000 compounds; about 3,200 (25%) showed an effect of 50% or more. The list shows a part of the results.

Tested on: P. falciparum stage V gametocytes
Set-up: BacTiter-Glo ATP luminescence viability of purified stage V gametocytes in 384-well plates, per cent inhibition versus DMSO
Conditions: 48 h, 5 µM; inhibitor

Compound	% Inhibition [%]
Cc1cccc2[nH]c(-c3cccc(-c4cccc(CNC(C)C)c4)c3)nc12 [TCMDC-132738]	-9.933
Cc1cccc(Cn2ccc3c(N)nc(N)nc32)c1 [TCMDC-137327]	54.63
Clc1ccc(CNC2CCN(CC3CCCCC3)CC2)cc1 [TCMDC-141658]	-44.47
O=S(=O)(Nc1cccc(F)c1CNCc1ccccn1)c1ccc(Cl)c(Cl)c1 [TCMDC-132598]	71.21
N#Cc1cccc(C(=O)Nc2ccc(-c3ccc(CN4CCCC4)cc3)cc2)c1 [TCMDC-132596]	64.33
CCNc1cc(C)nc(Nc2ccc(NC(=O)c3ccccc3Cl)cc2)n1 [TCMDC-124986]	-9.535
COc1ccc(Nc2nc(NCc3cccnc3)cc(-c3ccc(OC)cc3)n2)cc1 [TCMDC-133467]	9.957
CCN(CC)CCN(Cc1ccc(-c2ccc(C(F)(F)F)cc2)cc1)C(=O)Cn1c(/C=C/c2ccco2)nc(=O)c2ccccc21 [TCMDC-140939]	82.58
Cc1cc(Nc2ccc(Cl)cc2)n2nc(C(F)(F)F)nc2n1 [TCMDC-123826]	-17.3
COc1nc(N)ncc1C(=O)NC1CN2CCC1CC2 (centres unmarked) [TCMDC-131574]	17.61
COc1ccc2ncc(F)c(CCN3CC4CCCC4(CNCc4ccc5c(n4)NC(=O)CS5)C3)c2n1 (centres unmarked) [TCMDC-136065]	28.02
N#Cc1cccc(NC(=O)Nc2cccc(-c3cccc(-c4nc5ccccc5[nH]4)c3)c2)c1 [TCMDC-133193]	-45.89
O=c1cc(NCCCNCc2cccc(C(F)(F)F)c2Cl)[nH]c2ccccc12 [TCMDC-139421]	-19.98
O=C(O)C(F)(F)F.c1ccc(CCNCc2ccc(-c3cccc(-c4nc5ccccc5[nH]4)c3)cc2)nc1 [TCMDC-132537]	93.06
O=C(Nc1cccnc1)c1cn(-c2ccccc2)nc1-c1cccs1 [TCMDC-124055]	-11.35
CC(C)CCNCc1ccc(OCc2cccc(C(=O)Nc3ccccc3)c2)c(I)c1 [TCMDC-137174]	28.8
COc1ccc(-c2cccc(NC(=O)c3cccc(C#N)c3)c2)cc1CN1CCCC1 [TCMDC-132623]	25.04
CCOC(=O)c1ccc(NC(=O)NNC(=O)c2ccc(CCN3CCC(c4nc(COCC(F)(F)F)c(-c5ccc(F)cc5)o4)CC3)cc2)cc1 [TCMDC-131907]	11.96
O=C(Nc1ccc(Cl)cc1C(=O)Nc1cccc(F)c1)c1ccc([N+](=O)[O-])cc1 [TCMDC-123788]	-68.85
Cc1cc(N[C@@H](Cc2ccccc2)C(=O)NCCOc2ccccc2)nc(NCCc2ccccn2)n1 [TCMDC-134748]	75.62
NC(=O)c1cccc(C(=O)Nc2ccc(-c3cccc(-c4nc5ccc(C(F)(F)F)cc5[nH]4)c3)cc2)c1 [TCMDC-132200]	-70.46
Cc1c(CN2CCC(N3CCC(C(=O)NC4CC4)CC3)CC2)[nH]c2c(Cl)cccc12 [TCMDC-124608]	11.69
C=C(NC(=O)C1CCCCC1)C(=O)OC [TCMDC-131685]	0.06563
COc1ccc2ncc(F)c(CCN3CCC[C@H](CNCc4ccc5c(n4)NC(=O)CS5)C3)c2n1 [TCMDC-136318]	98.5

Compound	% Inhibition [%]
CN1CCCN(Cc2ccc(-c3ccc(NS(=O)(=O)c4cccc5cccnc45)cc3)cc2)CC1 [TCMDC-136478]	98.81
CC(C)c1ccc2[nH]c(C(=O)NC3CCC(N4CCCc5ccc(C#N)cc5C4)CC3)cc2c1 (centres unmarked) [TCMDC-133503]	-23.75
CN(C)CCNCc1cccc(-c2cccc(-c3nc4ccccc4[nH]3)c2)c1 [TCMDC-132680]	40.55
CN1CCc2cc(O)c(NS(=O)(=O)c3ccc(-c4ccc(Cl)cc4)cc3)cc2CC1 [TCMDC-141501]	-85.22
Cc1cc(N[C@@H](Cc2ccccc2)C(=O)NCc2cccs2)nc(NCCc2ccccc2)n1 [TCMDC-134775]	70.11
CN(C)Cc1ccc(-c2ccc(NC(=O)c3ccc4c(=O)n(Cc5ccoc5)cnc4c3)cc2)cc1 [TCMDC-132368]	79.58
N=C(N)CCN(Cc1ccc(Cl)cc1)c1ccc(Cl)cc1 [TCMDC-131840]	54.29
CC(C)c1ccc(NC(=O)c2ccc(CN3CCCN(Cc4cccc(Cl)c4)CC3)cc2)cc1 [TCMDC-136418]	3.705
CCN(CC)CCN(Cc1ccc(-c2ccc(C(F)(F)F)cc2)cc1)C(=O)Cn1c(CCc2c(F)cccc2F)nc(=O)c2ccccc21 [TCMDC-140950]	87.94
Cc1nc(-c2ccc(-c3ccc(C(=O)Nc4ccc(Cl)c(N5CCN(C)CC5)c4)cc3)c(C)c2)no1 [TCMDC-131979]	-60.2
CC(C)OC(=O)c1cccnc1SCC(=O)Nc1ccc(C(F)(F)F)cc1Cl [TCMDC-123575]	-93.91
O=C(N[C@@H](Cc1ccccc1)[C@H](O)CNCCC(F)(F)F)c1cccc(OCC2CC2)c1 [TCMDC-136610]	48.68
COc1ccc2nccc(N3CCCN(CCNS(=O)(=O)c4ccc5c(c4)NC(=O)CS5)CC3)c2n1 [TCMDC-134651]	20.86
Cc1noc(C)c1-c1cccc(CNCc2cccc(-c3ccc(-c4nc5ccccc5[nH]4)s3)c2)c1.O=C(O)C(F)(F)F [TCMDC-133048]	14.32
CC1CC(NCCCNc2cc(=O)c3ccccc3[nH]2)c2cc(Cl)c(Cl)c(Cl)c21 (centres unmarked) [TCMDC-139479]	22.71
CCC[C@@H]([C@@H](CC(C)C)C(=O)N[C@@H](CCCN=C(N)NS(C)(=O)=O)C(=O)Nc1nccs1)N(O)C=O [TCMDC-138171]	-40.24
CC(=O)Oc1c(Cl)c(C)nc(C)c1-c1ccc(Oc2ccc(Cl)cc2)cc1 [TCMDC-137381]	75.31
O=C(Nc1ccccc1Cc1ccccc1)c1ccccc1[N+](=O)[O-] [TCMDC-124438]	42.41
CN1CCCN(Cc2cccc(-c3ccc(NC(=O)c4ccc(Cl)cc4)cc3)c2)CC1 [TCMDC-132667]	81.69
CC1CCN(CC[C@H]2CCCN2S(=O)(=O)c2cccc(NC(=O)c3ccc(-c4ccccc4)cc3)c2)CC1 [TCMDC-141076]	-81.19
Cc1nc(C(=O)N2CCCC[C@H]2CNC(=O)c2ccc(-c3ccc(N4CCCC4=O)cc3C)cc2)c(-c2ccc(F)cc2)s1 [TCMDC-141437]	4.719
Cc1ccc(C(=O)Nc2ccc(Nc3ccnc4cc(-c5ccncc5)ccc34)cc2O)cc1 [TCMDC-138294]	-17.41
CNC(=O)CSc1nnc(-c2ccc(C)cc2)c(-c2ccc(C)cc2)n1 [TCMDC-123901]	5.321
CC(C)(C)C(=O)Nc1ccc(C(=O)Nc2cccc(-c3nc4ccccc4[nH]3)c2)cc1 [TCMDC-123720]	-0.3051

Compound	% Inhibition [%]
O=C(NCCOc1ccccc1)[C@H](Cc1ccccc1)Nc1ccnc(NCC2CCCCC2)n1 [TCMDC-134710]	2.198
CCc1cc2c3c(N)nc(N)nc3ccc2n1C(C)CC (centres unmarked) [TCMDC-137308]	10.89
CC1CN(c2ncc(-c3ccc(CNC4Cc5ccccc5C4)cc3)cn2)CC(C)N1 (stereo not drawn) [TCMDC-133769]	77.63
CCc1cc(=O)[nH]c(-n2nc(C)cc2NC(=O)CC(c2ccccc2)c2ccccc2)n1 [TCMDC-124942]	38.89
N#Cc1c(-c2ccccc2)cn2c1[nH]c(=O)c1ccccc12 [TCMDC-124997]	14.43
CC(C)(CNCc1ccc(F)c(F)c1)c1nc(-c2ccc(Cl)c(O)c2)c(-c2ccncc2)[nH]1 [TCMDC-140672]	-67.6
CCCCCN1CCC(NS(=O)(=O)c2cccc(C(=O)Nc3cccc(C(F)(F)F)c3)c2)C1 (centres unmarked) [TCMDC-132488]	-38
O=C(Nc1ccccc1)c1ccc(-c2cc3ccncc3cc2OC2CCNCC2)s1 [TCMDC-134227]	77.06
COc1cc2c(cc1OC)CN(CCCCc1ccc(NC(=O)c3cc(Cl)cc(Cl)c3)cc1)CC2 [TCMDC-138174]	-15.17
Cc1[nH]c2ccccc2c1C1CCN(CC2CCC(NC(=O)/C=C/c3ccc(Cl)c(Cl)c3)CC2)CC1 (stereo not drawn) [TCMDC-139482]	-16.12
Cc1[nH]c2ccccc2c1C1=CCN(CCCCC2(C)C(=O)Nc3ccccc32)CC1 (centres unmarked) [TCMDC-140740]	-83.27
COc1ccc(CNc2nc(NCc3ccccc3)c3cc(OC)c(OC)cc3n2)cc1OC [TCMDC-131893]	102.4
CCN(CC)CCN(Cc1ccc(-c2ccc(C(F)(F)F)cc2)cc1)C(=O)Cn1c(CCc2cccc(C#N)c2)nc(=O)c2ccccc21 [TCMDC-140980]	54.63
CN(C)S(=O)(=O)c1ccc(N2CCN(CCC3(c4cccc(F)c4)CCN(C(=O)C(C)(C)C)CC3)CC2)c2nonc12 [TCMDC-135887]	8.489
CN(CCCCNC(=O)c1cc2ccccc2[nH]1)C1CC2(CCN(C(=O)OC(C)(C)C)CC2)c2ccccc21 (centres unmarked) [TCMDC-132884]	36.87
O=C(Nc1ccc(Cl)cc1)c1cccc(CN2CCCN(Cc3cccc(O)c3)CC2)c1 [TCMDC-135963]	-7.455
CCCN(CCC)CCCNc1ccc(C(=O)Nc2ccc(C)c(F)c2)cc1[N+](=O)[O-] [TCMDC-125685]	15.23
O=C(NCCCCN1CCN(CC=Cc2ccccc2)CC1)c1ccc(NC(=O)c2cc(Cl)cc(Cl)c2)cc1 [TCMDC-138216]	-21.85
Cc1cccc2[nH]c(-c3ccc(-c4ccc(CNCc5ccc(CN)cc5)cc4)cc3)nc12 [TCMDC-132813]	65.29
Cc1nnsc1C(=O)Nc1ccc(-c2cccc(-c3nc4c(C)cccc4[nH]3)c2)cc1 [TCMDC-137087]	78.56
CC(=O)Nc1ccccc1OCc1cc2cc(C(=O)N3CCC(N4C(=O)OCc5ccccc54)CC3)ccc2o1 [TCMDC-138453]	6.686
O=C(NCCNc1nc(NCCNC(=O)Nc2ccccc2)c2ccc(=O)n(-c3c(F)cccc3F)c2n1)Nc1ccccc1 [TCMDC-136645]	74.46
O=C(Nc1ccc(C(F)(F)F)cc1)c1ccc(S(=O)(=O)NC2CCN(CC3CCCCC3)C2)cc1 (centres unmarked) [TCMDC-133674]	-14.42
